Test results from PubChem BioAssay AID1839 (Johns Hopkins Ion Channel Center, 2009).
Hit rate of the full screen: of about 2,400 compounds, about 220 (9.2%) were called active.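 The calls were made as follows: active = signal change above the mean of dofetilide-free buffer controls plus 3 SD, so a positive margin; inactive = the rest.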 Shown is part of a subset that was picked to be rich in actives.

experiment: nonspecific flux effects in parental CHO-K1, confirmation, counter-screen for hERG block protection project, cell-based, CHO-K1 parental line, FluxOR thallium flux (AID 1839); details: CHO-K1 parental cells, FluxOR thallium flux fluorescence; at 10 µM;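 also: compounds applied alone with no dofetilide to cells lacking hERG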

Structure (SMILES)	signal change vs control minus 3*SD hit threshold (margin above threshold, higher = more increase)
CCCCCCCC/C=C\CCCCCCCC(=O)O	-20.7% (inactive)
S=c1[nH]nc(-c2ccc(Cl)cc2)n1Cc1ccccc1	-36.8% (inactive)
CCCCOC(=O)c1ccc(NC(=S)NC(=O)c2c(Cl)cnn2C)cc1	-18.6% (inactive)
Cc1ccc(C)c(NC(=S)NNC(=O)c2csc3c2CCC(C)C3)c1 (stereo not given)	-16.3% (inactive)
Oc1c(Cl)cc(Cl)cc1/C=N/c1ncn[nH]1	-9.1% (inactive)
CC(=O)CSc1ncnc2sc3c(c12)CCC(C)C3 (stereo not given)	49% (active)
CCCn1c(SCC(N)=O)nc2c(c1=O)C1(CCCC1)Cc1ccccc1-2	-7.7% (inactive)
O=C(CCn1c(=S)[nH]c2cc3c(cc2c1=O)OCO3)NCc1ccc(Cl)cc1	-22.3% (inactive)
Cc1ccc(NC(=S)NC(=O)c2sc3ccccc3c2Cl)c(C(=O)O)c1	-25.3% (inactive)
CC(NC(=O)C1CCN(S(=O)(=O)c2cccc3cccnc23)CC1)c1ccccc1 (stereo not given)	-31.3% (inactive)
Cc1noc(C)c1CSc1ncnc2sc3c(c12)CCCCC3	-14.1% (inactive)
Cc1ccc(/C=N/NC(=O)c2cc3ccccc3cc2O)o1	18.2% (active)
Cc1ccc(-c2cc(-c3n[nH]c(=S)o3)c3ccccc3n2)cc1	-2.6% (inactive)
CC(C)NC(=S)N/N=C/c1ccc(C(C)(C)C)cc1	-20.4% (inactive)
O=C(NC(=S)Nc1ccccc1N1CCCC1)c1ccco1	-20.8% (inactive)
O=C(/C=C/c1ccccc1)CC(=O)c1ccccc1O	-29.3% (inactive)
O=C(NC(=S)N1CCc2ccccc21)c1ccc(Br)o1	-18.4% (inactive)
Cc1nn(CCC(=O)NNC(=S)Nc2ccc(F)cc2)c(C)c1[N+](=O)[O-]	-35.8% (inactive)
CC(C)CC(=O)Nc1ccc2c3c(cccc13)CC2	-19.8% (inactive)
S=c1[nH]c(-c2ccccc2)cn1/N=C/c1cccc2ccccc12	-17.6% (inactive)
CCn1c(SCC(N)=O)nc2sc3c(c2c1=O)CCCC3	-14.4% (inactive)
COc1cccc(/C=N/n2c(SC)nnc2-c2ccccc2)c1O	-24.3% (inactive)
CC(NC(=O)CCNC(=O)c1ccco1)c1ccc(F)cc1 (stereo not given)	-35.2% (inactive)
Cc1ccc(-c2csc3nc[nH]c(=S)c23)cc1	-1.7% (inactive)
CC(C)(C)NC(=O)CN(C(=O)CS(=O)CC(=O)Nc1ccc(F)cc1)c1cccc(F)c1 (stereo not given)	-27.9% (inactive)

Structure (SMILES)	signal change vs control minus 3*SD hit threshold (margin above threshold, higher = more increase)
CCCN1C(=O)/C(=C/c2ccc3c(c2)OCO3)NC1=S	-21.2% (inactive)
O=C(NC(=S)NCCC1=CCCCC1)c1ccc(Br)o1	-1.2% (inactive)
O=C(Nc1ccc(Cl)c(Cl)c1)Nc1nnc(CSc2ccccc2)s1	-17.6% (inactive)
CC(C)CN1C(=O)/C(=C/c2ccco2)NC1=S	-30.9% (inactive)
O=C(Cc1cccs1)Nn1c(Cc2cccs2)nc2ccccc2c1=O	-15.1% (inactive)
COCCn1nnnc1C(c1ccc(C(F)(F)F)cc1)N1CCOCC1 (stereo not given)	-34% (inactive)
CCc1cc2cc(C)cc(C)c2[nH]c1=S	-11.2% (inactive)
CC(C)OC(=O)c1c2nc3ccccc3nc2n2c1[nH]c(=O)c1ccccc12	29.4% (active)
O=C1NC(=S)S/C1=C\c1ccc2ccccc2c1	30.2% (active)
Cc1ccc(-c2nc3ccccc3c(=O)n2O)cc1	-12.7% (inactive)
Cc1ccc(Cc2c[nH]c(=S)s2)cc1	-4.6% (inactive)
O=C(NC(=S)Nc1nc2c(s1)CCCC2)c1ccc(C(=O)c2ccccc2)cc1	-36.7% (inactive)
COc1ccc(/C=C/c2cc(=O)c3cc(Cl)ccc3o2)cc1	-32.9% (inactive)
Cc1ccc(C)n1-n1c(C)nc2scc(-c3ccccc3)c2c1=O	-33.2% (inactive)
O=C(Nc1nc(=S)ss1)c1ccc(Cl)cc1Cl	56.5% (active)
CSC(=S)N/N=C(\C)c1ccccc1	15.8% (active)
CCOC(=O)c1c(NC(=O)/C=C/c2ccco2)sc(C)c1C	-32.2% (inactive)
CCN(CCCn1c(=S)[nH]c2ncccc2c1=O)c1ccccc1	-29.7% (inactive)
Oc1ccc(N=Nc2ccccc2-c2nn[nH]n2)c(O)c1	-14.2% (inactive)
CCCCn1c(-c2csc(C(C)C)c2)n[nH]c1=S	-20.9% (inactive)
Cc1sc2nc(CN3CCOCC3)[nH]c(=S)c2c1C	21.4% (active)
O=C(NC(=S)NCc1ccc(-c2nc3ccccc3s2)cc1)c1ccco1	-21.2% (inactive)
CCCSC(=S)c1c(C)[nH]n(-c2ccccc2)c1=O	-12.5% (inactive)
S=c1nc(COc2ccccc2)[nH]c2ccccc12	59.3% (active)
COc1ccc(OC)c(NC(=O)C(=O)NNC(=O)C23CC4CC(CC(C4)C2)C3)c1	42.5% (active)

Structure (SMILES)	signal change vs control minus 3*SD hit threshold (margin above threshold, higher = more increase)
COc1cccc(NC(=O)c2nn(-c3ccc(OC)cc3OC)c(=O)c3ccccc23)c1	-26.1% (inactive)
CC1Cc2ccccc2N1C(=S)NC(=O)c1cccc(Br)c1 (stereo not given)	48.8% (active)
CCC(C)c1ccccc1NC(=S)NC(=O)c1ccco1 (stereo not given)	40% (active)
CC[C@@H](C(=O)[C@@H](C)[C@@H](O)[C@H](C)CCc1ccc(C)c(O)c1C(=O)O)[C@H]1O[C@](CC)([C@H]2CC[C@](O)(CC)[C@H](C)O2)C[C@@H]1C	58.8% (active)
S=c1[nH]cnc2scc(-c3ccc(Cl)cc3)c12	-13.3% (inactive)
CC(C)Oc1cc(S(=O)(=O)N2CCCCC2)ccc1N	-27.8% (inactive)
Cc1ccc(S(=O)(=O)N(C)C)cc1NC(=S)NC(C)CCCC(C)C (stereo not given)	-30.7% (inactive)
N#Cc1c(-c2ccco2)c2c([nH]c1=S)CCCC2	-29.5% (inactive)
O=C(CCc1nc(-c2ccccc2)no1)N1CCCC1	-26.5% (inactive)
CCOC(=O)c1[nH]c(=O)[nH]c1COC(=O)c1cc2ccccc2o1	-34.3% (inactive)
O=C(C1CC(=O)N(c2ccc3c(c2)OCCO3)C1)N1CCCC(C(F)(F)F)C1 (stereo not given)	-31.3% (inactive)
O=C(Cn1cncn1)c1ccccc1Br	-37.9% (inactive)
O=C(Nc1ccccc1)OCCCCCOC(=O)Nc1ccccc1	-25.4% (inactive)
COc1cccc2sc(Nc3nnc(-c4ccccc4Cl)o3)nc12	-16% (inactive)
O=c1c2ccc(Cl)cc2nc(-c2ccc([N+](=O)[O-])cc2)n1O	-15.4% (inactive)
Cc1ccc(Nc2nc(-c3cccs3)cs2)nc1	-32.7% (inactive)
COc1ccc(C(=O)CC(=O)C(=O)Nc2ccccc2OC)cc1	-25.2% (inactive)
CC1(C)Cc2c(sc3[nH]c(=S)n(Cc4ccccc4)c(=O)c23)CO1	-22.2% (inactive)
Cc1nn(-c2ccccc2)c(Cl)c1/C=C1\SC(=S)NC1=O	26.5% (active)
CC1=NN(C(=O)c2ccc(Cl)cc2)C(O)(c2ccccc2)C1 (stereo not given)	-21.7% (inactive)
O=[N+]([O-])c1cccnc1Sc1n[nH]c(-c2ccc(Cl)cc2)n1	-19.6% (inactive)
CCOC(=O)c1ccc(Oc2cc(C)nc(SC)n2)cc1	-8.1% (inactive)
CCOC(=O)C1=C(O)/C(=C/c2ccc(OCC(=O)O)c(OC)c2)SC1=Nc1ccc(OCC)cc1	-28.1% (inactive)
COc1cc(C(=O)Nc2ccc(O)cc2C(=O)O)ccc1OC(C)=O	-19.9% (inactive)
COc1ccc(NC(=O)c2cn(-c3ccccc3)nc2-c2ccncc2)cc1	-28.9% (inactive)

Structure (SMILES)	signal change vs control minus 3*SD hit threshold (margin above threshold, higher = more increase)
Cc1ccccc1OC(=O)n1c(=S)oc2cc(Cl)ccc21	-25.4% (inactive)
CC(C)(C)c1ccc(C(=O)NC(=S)N2CCCCCC2)cc1	-12.4% (inactive)
CCOc1ccc(NC(=O)CSc2nc3nc(C)cc(C)n3n2)cc1	-31.5% (inactive)
Clc1cccc(OCCCN2CCCC2)c1Cl	-24.8% (inactive)
C=CCN(CC=C)C(=S)NC(=O)c1ccc([N+](=O)[O-])cc1	-16.4% (inactive)
Cc1ccc(OCC(=O)NC(=S)Nc2ccc(Br)cn2)cc1C	-27.8% (inactive)
Cc1cccc(NC(=O)C(=O)NNC(=O)c2ccc(C(C)(C)C)cc2)c1	44.5% (active)
CCOc1ccc(CC(C(N)=O)C(N)=O)cc1	-32.5% (inactive)
CCCn1c(SC(C)C(=O)N2CCOCC2)nc2ccc(Br)cc2c1=O (stereo not given)	-28.1% (inactive)
CCc1ccc(/C=C/C(=O)c2cc(Br)ccc(=O)c2O)cc1	-23.5% (inactive)
Cc1cccc(/C=N/NC(=O)c2cc(Br)ccc2O)n1	-26.5% (inactive)
Cc1cc(C(=O)NCCN2C(=O)S/C(=C\c3cccs3)C2=O)ccc1[N+](=O)[O-]	-31.4% (inactive)
CC(=O)c1c(NC(=O)c2ccccc2)[nH]c(-c2ccccc2)nc1=S	-26.3% (inactive)
O=C(NC(=S)Nc1cccc(C(F)(F)F)c1)c1csnn1	52.4% (active)
COc1ccc(NC(=S)NC(=O)c2csnn2)cc1	9.6% (active)
COc1ccc2nc(N=Nc3c(O)ccc4ccccc34)sc2c1	1.7% (active)
CCCCCCC1CCC(C(=O)N2CCOCC2)CC1 (stereo not given)	-21.3% (inactive)
CC(NC(=O)c1ccc(F)cc1)c1ccc2c(c1)CCCC2 (stereo not given)	-12.8% (inactive)
Cc1ccc(C(=O)NC(=S)N(C)C2CCCCC2)cc1	-21.2% (inactive)
Cc1[nH]n(-c2ccc(Cl)cc2)c(=O)c1/C=N/c1nnc(-c2ccccc2)s1	78.7% (active)
S=C(Nc1ccccc1)Nc1nc2ccccc2n1CCOc1ccccc1	-30.2% (inactive)
O=C(NC(=S)NCCC1=CCCCC1)c1ccco1	22.8% (active)
O=[N+]([O-])c1ccc(CSc2nnc(SCc3ccc(Cl)cc3)s2)cc1	-24.5% (inactive)
CCC1(C)Cc2c(sc3[nH]c(=S)n(Cc4ccccc4)c(=O)c23)CO1 (stereo not given)	10.6% (active)
c1ccc(-c2n[nH]c(-c3ccccn3)n2)cc1	-23.5% (inactive)
